Assay results from PMC4336329 (PLoS ONE, 2015).
Hit rate of the full screen: of about 310,000 compounds, about 14,000 (4.5%) showed an effect of 50% or more. The effect is printed as a negative number. This is one part of a sample in which strong results are shown more often than they occur.

target: human ether-à-go-go-related gene (hERG) potassium channel (human, UniProt Q12809); test: primary screen, population patch clamp on CHO cells stably expressing hERG; higher = less effect of the substance
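Also: peak tail current of the secondary pulse compared with the same well before compound.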

Chain of human ether-à-go-go-related gene (hERG) potassium channel (Q12809 whole entry, looked up): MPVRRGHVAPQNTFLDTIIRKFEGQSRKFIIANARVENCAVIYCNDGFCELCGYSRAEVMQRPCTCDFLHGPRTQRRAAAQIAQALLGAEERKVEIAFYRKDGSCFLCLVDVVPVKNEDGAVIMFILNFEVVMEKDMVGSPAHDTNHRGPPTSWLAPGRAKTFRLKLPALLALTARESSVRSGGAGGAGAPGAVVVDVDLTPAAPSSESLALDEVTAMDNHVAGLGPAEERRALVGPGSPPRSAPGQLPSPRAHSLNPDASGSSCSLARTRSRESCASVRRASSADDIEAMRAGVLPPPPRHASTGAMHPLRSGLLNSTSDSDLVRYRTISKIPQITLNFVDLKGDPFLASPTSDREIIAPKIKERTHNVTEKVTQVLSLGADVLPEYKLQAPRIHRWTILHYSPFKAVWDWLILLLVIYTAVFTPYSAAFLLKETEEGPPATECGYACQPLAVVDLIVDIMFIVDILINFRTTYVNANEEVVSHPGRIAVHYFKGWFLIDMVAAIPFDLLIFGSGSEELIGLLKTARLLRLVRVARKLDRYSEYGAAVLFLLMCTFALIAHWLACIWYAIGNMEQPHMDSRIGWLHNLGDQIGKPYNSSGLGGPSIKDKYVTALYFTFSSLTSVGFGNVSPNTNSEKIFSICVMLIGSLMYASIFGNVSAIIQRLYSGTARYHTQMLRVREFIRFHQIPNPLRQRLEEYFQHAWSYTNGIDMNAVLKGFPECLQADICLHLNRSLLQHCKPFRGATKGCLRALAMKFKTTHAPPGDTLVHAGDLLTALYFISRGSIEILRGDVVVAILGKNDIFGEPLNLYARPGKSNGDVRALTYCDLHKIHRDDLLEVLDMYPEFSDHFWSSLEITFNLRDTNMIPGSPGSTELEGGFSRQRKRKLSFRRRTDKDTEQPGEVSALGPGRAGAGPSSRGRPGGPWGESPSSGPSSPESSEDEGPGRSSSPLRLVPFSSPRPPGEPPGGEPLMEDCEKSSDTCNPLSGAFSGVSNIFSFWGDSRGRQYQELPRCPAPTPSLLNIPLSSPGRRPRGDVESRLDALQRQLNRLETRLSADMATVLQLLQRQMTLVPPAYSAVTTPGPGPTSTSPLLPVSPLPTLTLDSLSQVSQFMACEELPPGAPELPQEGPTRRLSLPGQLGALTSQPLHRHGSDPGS

SMILES	hERG current change (%, negative = inhibition) at 10uM
CC1CCN(S(=O)(=O)c2cc([N+](=O)[O-])ccc2Cl)CC1	-24%
O=C(COc1ccc(Cl)cc1)NCc1nnc2c3ccccc3c(-c3ccccc3)nn12	-66.9%
CCCCN(CC)CCNC(=O)c1cc2c(-c3ccccc3F)nn(C)c2s1	-66.7%
COc1cc(OC)nc(NC(=O)CN2CCN(c3ccc(F)cc3)CC2)n1	-20.1%
Cc1ccc(NC2=NCCCS2)c(C)c1C	-11.5%
O=C(NCCCn1ccnc1)c1cn(-c2ccccc2)nc1-c1ccccc1	-47.1%
O=[N+]([O-])c1ccc(Oc2ccc(-c3cnc4ccccc4n3)cc2[N+](=O)[O-])cc1	6.13%
Cc1occc1-c1nnc(SCC(=O)c2ccccc2)n1CC1CCCO1 (stereo not shown)	-8.58%
OCC1(CCc2ccccc2)CCN(Cc2ccc3nsnc3c2)CC1	-77.7%
COc1ccc(CNC(=O)CCN2C(=O)c3ccncc3C2=O)cc1OC	13%
CN1CCc2c(sc3c2C(=O)NC(/C=C/c2ccco2)N3)C1 (stereo not shown)	-27.4%
COc1ccc(C2=NOC(Cn3nc(C(=O)NCC4CC4)cc3-c3ccccc3)C2)cc1 (stereo not shown)	-65%
CCC(=O)c1ccccc1OCCCN1C(=O)NC(C)(C)C1=O	0.00578%
Cl.O=C(COc1ccccc1Cc1ccccc1)NCCCN1CCOCC1	-32.1%
Cn1cnnc1Sc1ccc(C(F)(F)F)cc1[N+](=O)[O-]	2.45%
CC(Cc1ccccc1)NC(=O)Cc1ccc([N+](=O)[O-])cc1 (stereo not shown)	-17.8%
CC(=O)c1sc(NC(=O)C(C)C)nc1C	-0.878%
O=c1c2ccccc2nnn1CSc1nc2ccccc2c(=O)n1Cc1ccco1	-6.44%
O=C(COc1ccc(Cl)cc1)Nc1ccccc1Cl	3.26%
COc1ccc(C2c3c(ccc4ccccc34)Oc3ncn4nc(-c5ccco5)nc4c32)cc1 (stereo not shown)	-12.4%
Cc1nc2ncnn2c(C)c1CCC(=O)NC(C)CCc1ccco1 (stereo not shown)	-8.57%
NC(=O)C1CCN(C(=O)c2ccc3c(=O)n(Cc4ccco4)c(SCC(=O)c4ccccc4)nc3c2)CC1	6.75%
N#Cc1nc(-c2ccc(OCc3ccccc3)cc2)oc1NCCCn1ccnc1	-1.96%
O=C(CC(Nc1ccccc1)C(=O)O)c1ccccc1 (stereo not shown)	11.2%
O=C1NC(=O)C(Nc2cccc3ccccc23)S1 (stereo not shown)	7.89%
Cc1ccc(/C=N/Nc2ncnc3nc[nH]c23)cc1	-18.6%

SMILES	hERG current change (%, negative = inhibition) at 10uM
O=C(O)c1cccc(S(=O)(=O)N2CCCC(c3nc4c(nnn4Cc4ccc(F)cc4)c(=O)[nH]3)C2)c1 (stereo not shown)	-15.3%
COC(=O)N/N=C(\C)c1ccc(C)c([N+](=O)[O-])c1	-0.21%
CCOC(=O)N1CCN(Cc2nc(N)nc(Nc3ccc(Oc4ccccc4)cc3)n2)CC1	-70.7%
COc1ccc(CC(=O)Nc2cc(C)ccc2O)cc1OC	4.22%
COCCCN(Cc1ccco1)C(=O)Cn1ncc2c(=O)oc3ccc(C)cc3c21	-49.6%
NC(=O)c1cccnc1Nc1cccc(F)c1	-4.36%
COc1ccc(C(=O)NCCS(=O)(=O)NCCc2ccccc2)cc1	-13.2%
COC1CCN(C(=O)CC2C(=O)NCCN2CC2CCCCC2)CC1 (stereo not shown)	13.3%
CC(C)NC(=O)C(Cc1ccccc1)N1C(=O)c2ccccc2C1=O (stereo not shown)	-4.63%
CC(=O)c1cc(CN2CCN(CCC(C)C)C(CCO)C2)cs1 (stereo not shown)	-5.53%
CCOC(=O)C1CCN(C(=O)CCc2c(C)nc3cc(-c4ccc(OC)cc4OC)nn3c2C)CC1	-70.7%
CCCCn1c(O)c(/C=C/C=C/C=Nc2ccccc2)sc1=S	31%
CC(C)CCn1nnnc1CN1CCN(C(=O)c2ccco2)CC1.Cl	16.8%
O=C(NCc1nnc2c3ccccc3c(-c3ccccc3)nn12)c1ccccc1Cl	-78.9%
CC(=O)c1ccc(N2CCN(C(=O)Nc3ccc(Cl)cc3)CC2)cc1	-8.35%
COc1cc2oc(=O)cc(C)c2c(OC)c1OC	17.9%
Cc1ccc(N(CCCCN2C(=O)c3ccccc3C2=O)C(=O)c2cccs2)cc1	-67.3%
COc1ccccc1/C=C1\SC(=S)N(CCC(=O)NCCc2ccc(O)cc2)C1=O	15.1%
Cc1n[nH]c(=O)c2c(NC(=O)CSc3cc(Cl)ccc3Cl)oc(C)c12	-10.9%
Nc1ccc(C(=O)OCC(=O)NC2CCS(=O)(=O)C2)cc1[N+](=O)[O-] (stereo not shown)	-3.78%
COc1cc(-c2nn3c(COc4ccccc4)nnc3s2)cc(OC)c1OC	14.8%
COc1cc(COCC(O)CN2CCc3ccccc3C2)cc(OC)c1OC.Cl (stereo not shown)	-21.7%
Cn1nc(C(=O)N2CCCCC2)c2c1-c1ccccc1S(=O)(=O)C2	14.7%
Cc1nc(SCC(=O)Nc2cccc(C(=O)O)c2)n[nH]1	24.9%
COc1cccc(CN(C)C(=O)c2cccc(OC3CCN(C4CCCC4)CC3)c2)c1	-55.1%
Cc1ccc(NC(=S)N(CCCN2CCCC2)Cc2cccn2Cc2ccc(Cl)cc2)cc1Cl	6.99%
